# According to PubChem BioAssay AID2685 (National Center for Advancing Translational Sciences (NCATS), 2010):
# The whole screen tested about 320,000 compounds, of which about 2,100 (0.66%) were called active. Not shown: some 53% with an inconclusive outcome. Calls follow the shape of the dose curve; as a rule, active = well fitted inhibition curve with a large enough effect in the signal ratio, with a control signal flat (not every such curve was filed as active); inconclusive = small, poorly fitted or top-dose-only effect, or effect the other way, or a change in a side signal; inactive = flat fitted curve, though single readings scatter; the % refers to the signal ratio. For the sample, actives were picked, then their nearest neighbours and some compounds at random.
# Experiment: qHTS Assay for Lipid Storage Modulators in Drosophila S3 Cells;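 as to cell number change: cells counted by Cell Tracker Red CMTPX staining in the red channel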
# Details: BODIPY lipid droplet fluorescence, 18-24 h, cells fed with added oleic acid; cell number change: measured here: cell count max response; series mostly up to 46.1 µM
# Excerpt: NIH Molecular Libraries Probe Production Centers Network [MLPCN] NIH Chemical Genomics Center [NCGC] MLPCN Grant: 1 R03 MH085686-01 Assay Submitter (PI): Beller, Mathias; Max-Planck-Institut fur Biophysikalische Chemie NCGC Assay Overview: Storing lipids as a reservoir for energy or the anabolism of elementary metabolites is a common feature of probably all cells and is conserved from bacteria to humans. The universal cellular lipid storage organelle is the so-called lipid storage droplet (LD). Although ubiquitous, LDs share a simple structure composed of a hydrophobic core that harbors the storage lipids, which is shielded by a droplet-specific phospholipid monolayer to which proteins are attached. The current model of LD biogenesis involves an incorporation of the lipid core into the membrane leaflets of the endoplasmic reticulum (ER) followed by a subsequent budding-like maturation of a LD, which ultimately pinches off. Once released, LD volume can increase by localized lipogenesis or fusion of existing droplet. Storage lipids are re-mobilized enzymatically by lipase activity. Lipase regulation in the adipocyte is heavily studied and involves multiple components including catecholamine signaling, the LD-associated proteins Perilipin and comparative gene identification (CGI-58) and at least two lipases named hormone sensitive lipase (HSL) and adipocyte triglyceride lipase (ATGL). LD regulation outside of the adipocyte is poorly understood and only few components are known. However, there is an urgent need to learn more about ectopic fat depots as mislocalized storage of lipids, for example in the liver or muscle, is an eminent health problem associated with insulin resistance or the metabolic syndrome. We developed a laser-scanning cytometer assay to enable 1,536-well screening and combined the results of the small molecules screen with an RNAi database based on lipid storage.
# Triacsin C (Sigma-Aldrich T-4540), an inhibitor of long-chain fatty acyl CoA synthetase that blocks synthesis of triglycerides, was used as a positive control for lipid under-storage. A total of 23 nL of compound solution of different concentrations were transferred to the assay plates using a Kalypsys pin tool equipped with a 1,536-pin array containing 10-nL slotted pins (FP1S10, 0.457-mm diameter, 50.8 mm long; V&P Scientific). One microliter of oleic acid (400 uM) was added, and the plate was lidded with stainless steel rubber gasket lined lids containing pinholes. […] Fluorescence was detected by excitation of the fluorophores with a 488-nm laser on an Acumen Explorer (TTP Lab Tech). The total intensity in channel 2 (500-530 nm) reflected lipid droplet accumulation. Cells were detected using channel 3 (575-640 nm) with 5-um width and 100-um depth filters. The ratio of the number of objects in PMT channel 2 over the number of objects in PMT channel 3 was also calculated. Percent activity was computed relative to an internal control (100% inhibited lipid droplet deposition due to the presence of 20 uM Triacsin C), which was added to 32 wells/plate.
# Potency is read from the fitted curve at half-maximal effect.
SMILES,Potency,cell number change
COc1ccccc1NS(=O)(=O)c1ccc2[nH]c(=O)[nH]c2c1,inactive,-22.3%
Cc1ccc(C)c(OCCC(=O)OCC(=O)Nc2cccc(S(=O)(=O)N3CCCC3)c2)c1,inactive,13%
O=C1ON=C(c2ccccc2)/C1=C/c1ccccc1,inactive,-8.78%
CC(=O)c1ccc(NC(=O)CCCN2C(=O)C(c3ccccc3)Oc3cccnc32)cc1 (stereo unspecified),inactive,-3.13%
CC(C)CNC(=O)C(=O)Nc1cc2c3c(c1)CCC(=O)N3CCC2,inactive,–
CC[C@H](C)[C@H](NC(N)=O)C(=O)Nc1ccc(S(=O)(=O)NC(C)C)cc1,inactive,3.97%
CCn1c(SCC(=O)Nc2cccc(S(=O)(=O)N(C)c3ccccc3)c2)nnc1C1CC1,inactive,0.735%
C=Cc1ccc(C(=O)N2CCCC(CCC(=O)N3CCN(c4ccccn4)CC3)C2)cc1 (stereo unspecified),inactive,-2.91%
CCc1nc2ccccc2c(C(=O)OCC(=O)NCc2ccco2)c1C,inactive,16.5%
Cc1sc2nc(CN3CCOCC3)[nH]c(=O)c2c1-c1ccccc1,inactive,-18.1%
COc1c2ccc(C(=O)NCCCCc3ccccc3)cc2nn1C,inactive,-13.1%
CSc1ccc(S(=O)(=O)N2CCC(C(=O)NCc3ccncc3)CC2)cc1,inactive,19.2%
Cc1cc(C)c(S(=O)(=O)Nc2ccccc2C(=O)N2CCOCC2)c(C)c1,25.9 µM (active),-34.8%
COC(=O)c1ccc(C(=O)OCCCc2nc3ccc(N)cc3[nH]2)cc1,inactive,2.42%
O=C(O)C1CCCCC1C(=O)NCCc1cccc(Cl)c1 (stereo unspecified),inactive,-1.17%
COc1cc(NC(=O)c2ccccc2)c(OC)cc1NC(C)=O,inactive,-0.51%
COc1ccc(S(=O)(=O)Oc2ccc(C(=S)N3CCOCC3)cc2OC)cc1,inactive,-13.8%
CCOC(=O)N1CCN(S(=O)(=O)c2ccc(C)c(C)c2)CC1,inactive,–
CC(=O)OCC(=O)[C@@]1(O)CC[C@H]2[C@@H]3CCC4=CC(=O)CC[C@]4(C)[C@H]3C(=O)C[C@@]21C,inactive,11.1%
COc1cc(C(=O)NCCN2C(=O)S/C(=C\c3ccc(F)cc3)C2=O)ccc1OCC(=O)N1CCOCC1,inactive,15.3%
Cc1cc(N2CCOCC2)n2ncc(-c3ccccc3)c2n1,inactive,-5.35%
CCCN(CC(=O)Nc1ccccc1OC)C(=O)C1CCCC1,3.66 µM (active),–
CC(C)(C)NC(=O)CN(C(=O)C(=O)Nc1ccc2c(c1)OCCO2)C(C)(C)C,inactive,-1.34%
COc1ccc(CCN(C)C(=O)C(CCSC)NC(=O)c2ccco2)cc1OC (stereo unspecified),2.31 µM (active),-10.8%

SMILES,Potency,cell number change
CCN1c2ccccc2S(=O)(=O)c2ccccc21,1.84 µM (active),-15.5%
Cc1ccccc1S(=O)(=O)Nc1cccnc1,inactive,1.91%
Cc1ccc(Nc2cc(C)nc3ncnn23)c(Cl)c1,inactive,1.99%
O=C(C1=C[C@@H](c2coc3ccccc3c2=O)C[C@@H](OCCCCO)O1)N1CCN(Cc2ccc3c(c2)OCO3)CC1,inactive,-4.69%
C=CCNc1nc(C(=O)OCC(=O)c2ccccc2)cs1,inactive,16.2%
COc1c(Br)cc2c(C)c(C(=O)O)oc2c1Br,inactive,24.7%
Cc1cc(NC(=O)c2ccc([N+](=O)[O-])cc2)no1,0.58 µM (active),-11.8%
COc1cccc(CNC(=O)CCn2c(=O)c3cccn3c3cccnc32)c1,inactive,1.83%
CCOC(=O)c1cc(NC(=O)Cc2ccc(S(=O)(=O)N3CCOCC3)s2)cc(C(=O)OCC)c1,1.16 µM (active),-15.4%
O=C(N/N=C/c1ccco1)c1cc(-c2cccc3ccccc23)n[nH]1,inactive,-16.1%
Cc1ccc(-n2c(C)cc(C(=O)COc3c(CO)cc(F)cc3CO)c2C)cc1C,8.2 µM (active),4.17%
C/C(=N\Nc1cc(N2CCOCC2)nc(C)n1)c1ccc(F)cc1,inactive,-23.7%
COc1ccc(NC(=O)c2cc(S(=O)(=O)N3CCOCC3)cn2C)cc1Cl,inactive,-8.07%
CC1CCN(c2cc(C#N)c(C#N)cc2[N+](=O)[O-])CC1,23.1 µM (active),0.344%
O=C(NCC(=O)N(Cc1cccs1)C(C(=O)NC1CCCC1)c1ccncc1)c1ccco1 (stereo unspecified),inactive,–
CCc1ccc(N2C(=O)C3NN=C(C(=O)OCc4ccccc4)C3C2=O)cc1 (stereo unspecified),inactive,22.8%
CC1CCN(C(=O)c2[nH]cnc2C(=O)NCC(=O)OCc2ccccc2)CC1,inactive,12.3%
CCCCC[C@H](O)/C=C/[C@H]1C=CC(=O)[C@@H]1C/C=C\CCCC(=O)O,inactive,10.2%
CCOC(=O)C1CCN(C(=O)Cn2cnc3sc(C)c(S(=O)(=O)N4CCC(C)CC4)c3c2=O)CC1,0.58 µM (active),14.4%
Cc1ccc(-c2ccc(CCC(=O)O)n2Cc2ccco2)cc1,inactive,19.5%
Oc1ccc2ccccc2c1C=Nc1ccc(N2CCOCC2)cc1,inactive,–
CCC(=O)Nc1c2c(nn1-c1ccccc1)CSC2,inactive,19%
COc1ccc(S(=O)(=O)NCC2CCCN(C(=O)C=C(C)C)C2)cc1 (stereo unspecified),inactive,-5.61%
CCOC(=O)C1CCN(C(=O)CCc2c(C)nc3c(-c4ccc(F)cc4)c(C)nn3c2C)CC1,inactive,9.15%
